Results as given in publication PMC5540273 (PLoS ONE, 2017).

Tests used:
Conditions in all cases: concentration: 1 μM, replicates: in singlicate; n = 1
[1] = test system: CDC2L2
[2] = test system: T1, CDC2L5
T1 construct: gene CDK13

[3] = test system: T2, CDK11
T2 construct: gene CDK19

[4] = test system: CDK2
[5] = test system: CDK3
[6] = test system: CDK4-cyclinD1
[7] = test system: CDK4-cyclinD3
[8] = test system: CDK4
[9] = test system: CDK5
[10] = test system: CDK7
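Further: KINOMEscan kinase panel screen.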

Row | Compound | %Inh [1] [%] | %Inh [2] [%] | %Inh [3] [%] | %Inh [4] [%] | %Inh [5] [%] | %Inh [6] [%] | %Inh [7] [%] | %Inh [8] [%] | %Inh [9] [%] | %Inh [10] [%]
1 | COc1cccc(-c2nc(-c3ccccc3)[nH]c2-c2ccncc2)c1 [SB-610250] | 0 | 0 | 22 | 2 | 24 | 0 | 7 | 0 | 0 | 0
2 | NCCC(NC(=O)c1cc(Br)c(-c2ccnc3[nH]ccc23)s1)c1ccccc1.O=C(O)C(F)(F)F.O=C(O)C(F)(F)F (stereo not drawn) [GSK1307810] | 6 | 0 | 58 | 0 | 6 | 38 | 0 | 27 | 0 | 47
3 | Cn1cc(-c2ccc3c(c2)CCN3C(=O)Cc2cc(F)cc(F)c2F)c2c(N)ncnc21 [GSK2634140] | 19 | 0 | 86 | 8 | 45 | 0 | 0 | 26 | 0 | 0
4 | O=C1NC(=O)C(c2ccccc2Cl)=C1Nc1cccc(Cl)c1 [SB-342409] | 13 | 0 | 0 | 1 | 14 | 7 | 33 | 0 | 0 | 42
5 | CC(C)NCC(Cc1ccccc1)NC(=O)c1cc(Br)c(-c2ccnc3[nH]ccc23)s1.Cl.Cl (stereo not drawn) [GSK1383281] | 39 | 0 | 31 | 0 | 0 | 0 | 0 | 0 | 0 | 16
6 | O=C(Nc1n[nH]c2cc(-c3cccs3)ccc12)C1CC1 [SB-731284] | 0 | 85 | 0 | 65 | 16 | 0 | 18 | 8 | 0 | 48
7 | Cl.N#CCc1ccc(Nc2nccc(Nc3ccc(Oc4ccccc4)cc3)n2)cc1 [GW639905] | 1 | 0 | 0 | 0 | 4 | 0 | 3 | 0 | 0 | 0
8 | Cc1ccc(NC(=O)c2cccc(N3CCCCC3)c2)cc1-c1ccc(C(=O)NCC2CC2)cc1 [GSK1917008] | 8 | 0 | 8 | 2 | 8 | 0 | 1 | 0 | 2 | 0
9 | Cl.O=C(Nc1ccc(Oc2ccc3[nH]c(NC(=O)c4ccco4)nc3c2)cc1)Nc1cc(C(F)(F)F)ccc1F [GW683134] | 1 | 0 | 88 | 0 | 9 | 0 | 0 | 4 | 0 | 78
10 | Cc1ccc(C)c(NC(=O)Nc2ccc(C)c(-c3ccc(C(=O)Nc4ccncc4)cc3)c2)c1 [GSK1398473] | 5 | 0 | 74 | 0 | 0 | 0 | 2 | 0 | 2 | 0
11 | CN(C)c1ncnc2nc[nH]c12 [SKF-31736] | 0 | 11 | 0 | 0 | 17 | 0 | 0 | 25 | 0 | 0
12 | Nc1ncc(-c2ccc3nccc(-c4ccncc4)c3c2)cc1S(=O)(=O)N1CCCCC1 [GSK1693850] | 21 | 0 | 73 | 0 | 7 | 9 | 13 | 0 | 0 | 80
13 | N#Cc1cnc2cc(-c3cnc(CNCCN4CCOCC4)s3)ccc2c1Nc1ccc(Oc2ccccc2)cc1 [GW664114] | 6 | 0 | 0 | 0 | 7 | 0 | 4 | 10 | 0 | 15
14 | Cc1ccc(Nc2ccnc(Nc3ccc(C)c(F)c3)n2)cc1O.Cl [GW582868] | 0 | 0 | 6 | 0 | 0 | 0 | 5 | 0 | 0 | 0
15 | Nc1cccc(-c2ccc3c(N)n[nH]c3c2)c1 [GSK2193613] | 16 | 0 | 8 | 1 | 0 | 13 | 0 | 0 | 0 | 15
16 | Cl.Cl.NC(CNC(=O)c1cc(Br)c(-c2ccnc3[nH]ccc23)s1)c1ccccc1 (stereo not drawn) [GSK1322949] | 9 | 0 | 42 | 0 | 25 | 17 | 0 | 23 | 0 | 47
17 | CC(=O)Nc1cn2nc(Oc3cccc(NC(=O)c4cccc(C(F)(F)F)c4)c3)ccc2n1 | 14 | 0 | 29 | 2 | 24 | 0 | 0 | 0 | 0 | 0

Row | Compound | %Inh [1] [%] | %Inh [2] [%] | %Inh [3] [%] | %Inh [4] [%] | %Inh [5] [%] | %Inh [6] [%] | %Inh [7] [%] | %Inh [8] [%] | %Inh [9] [%] | %Inh [10] [%]
18 | Cc1ccc(-c2ccc3occ(-c4ccc(S(C)=O)cc4)c3c2)nn1 (stereo not drawn) | 0 | 24 | 29 | 36 | 4 | 0 | 0 | 0 | 0 | 0
19 | Cc1nn2c(=O)cc(N3CCO[C@H](C)C3)nc2n1Cc1cccc(Cl)c1Cl [GSK2373693] | 4 | 0 | 3 | 54 | 76 | 53 | 2 | 13 | 0 | 0
20 | O=C(Nc1n[nH]c2nc(-c3ccccc3O)ccc12)C1CC1 [SB-711880] | 0 | 11 | 0 | 37 | 22 | 25 | 17 | 0 | 0 | 7
21 | COC(=O)Nc1nc2ccc(Oc3ccc(NC(=O)Nc4cc(C(F)(F)F)ccc4F)cc3)cc2[nH]1.Cl [GW654607] | 4 | 6 | 87 | 30 | 18 | 0 | 0 | 26 | 17 | 97.4
22 | CN(c1ccc2c(c1)nc(NCc1ccccc1)n2C)c1ccnc(Nc2ccc(CS(C)(=O)=O)cc2)n1.Cl [GW811603] | 80 | 49 | 24 | 0 | 0 | 35 | 0 | 34 | 0 | 20
23 | Cc1cc(-c2ccnc(Nc3cccc(C#N)c3)n2)cc(C)c1O [GSK1440913] | 51 | 0 | 0 | 68 | 30 | 42 | 22 | 0 | 18 | 61
24 | COc1cc(Nc2nccc(N3CCC(NC(=O)Nc4ccc5c(c4)OCO5)C3)n2)cc(OC)c1OC (stereo not drawn) [GSK1379766] | 18 | 0 | 2 | 0 | 2 | 0 | 14 | 0 | 0 | 0
25 | CN1CCN(Cc2ccc(NC(=O)Nc3ccc(N(C)c4ccnc(Nc5ccc(CS(C)(=O)=O)cc5)n4)cc3)cc2)CC1.Cl [GW827654] | 38 | 99.8 | 60 | 16 | 0 | 50 | 97.8 | 65 | 58 | 53
26 | CCNc1nccc(-c2c(-c3ccc(F)cc3)ncn2C2CCN(C)CC2)n1 | 16 | 0 | 19 | 0 | 0 | 0 | 0 | 0 | 0 | 0
27 | CN(c1ccc(NC(=O)N2CCN(CCCN3CCOCC3)CC2)cc1)c1ccnc(Nc2ccc(CS(C)(=O)=O)cc2)n1.Cl [GW830899] | 1 | 0 | 0 | 0 | 18 | 0 | 0 | 0 | 0 | 0
28 | Cc1ccc(NC(=O)c2ccnc(N3CCCCC3)c2)cc1-c1ccc(C(=O)NCC2CC2)cc1 [GW775610] | 0 | 0 | 0 | 36 | 0 | 20 | 0 | 0 | 8 | 0
29 | O=C(O)C(F)(F)F.O=c1[nH]ccc2nc(N[C@@H]3CCNC3)nc(Nc3cc(Cl)cc(Cl)c3)c12 [GSK2188764] | 24 | 0 | 2 | 0 | 30 | 38 | 23 | 13 | 44 | 85
30 | Cc1cc(-c2c(-c3ccc(F)cc3)ncn2CCCN2CCOCC2)nc(N)n1 [SB-222517] | 8 | 0 | 22 | 0 | 18 | 0 | 0 | 24 | 14 | 11
31 | CN(c1ccc(F)c(NC(=O)c2cccc(OC(C)(C)C#N)c2Cl)c1)c1ccc2nc(NC(=O)C3CC3)sc2n1 | 0 | 0 | 0 | 0 | 1 | 4 | 7 | 12 | 0 | 24
32 | CC(C)(C)c1ccc(C(=O)Nc2cn3cc(-n4ccnc4)ccc3n2)cc1 | 1 | 7 | 1 | 12 | 0 | 0 | 0 | 0 | 8 | 4
33 | COc1cccc(C2=C(Nc3cccc(O)c3)C(=O)NC2=O)c1 [SB-390771] | 15 | 0 | 0 | 18 | 13 | 0 | 0 | 0 | 0 | 98.3
